Experimental findings from PubChem BioAssay (NCATS) are described below.

Several values for one entry are separate records, joined by “and”; a condition that tells them apart may be missing. Equal values may be shown once. Inconclusive results are not listed. Values without a mark were called inactive. Activity calls are given as the source filed them. The call rests on the fitted dose curve; in most records, active means well fitted curve in the direction sought with a large enough effect; inconclusive means small, poorly fitted or top-dose-only effect, or another doubt; inactive means no such curve, though single readings can be large; an effect the other way counts as inactive or inconclusive.

One experiment concerns CRL-7250. The experiment is described as follows: Cytotoxic Profiling of Annotated Libraries Using Quantitative High-Throughput Screening (AID 1296008). Further: nearly all actives have a fitted effect of over 60% in size. The note with it: Five cell lines viability, CellTiter-Glo ATP luminescence, 48-72 h; max response: hits give low values. In a few lines:
(§1)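 Cytotoxicity was measured as CellTiter-Glo ATP luminescence, read after 10 min at room temperature. Compound treatment of the cells lasted 48 or 72 hr at 37 degrees Celsius in a qHTS format.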
(Cellular ATP, detected with luciferase, serves as a proxy for viable cell number.)

Experiment [1] concerns HaCat. Described as above. The note with it: Five cell lines viability, CellTiter-Glo ATP luminescence, 48-72 h; max response: hits give low values. Summed up: as §1
Experiment [2] relates to HACAT. The experiment is described as follows: qHTS assay to identify novel small-molecules to repurpose for Merkel cell carcinoma treatment (AID 1296009). Further: nearly all actives have a fitted effect of over 60% in size. The note with it: MCC and control cell lines, CellTiter-Glo viability, 72 h; at 44.8 µM (top of the series) unless noted. In a few lines: (§2)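 Cell viability measured by CellTiter-Glo following 72 hr compound treatment at 37 degree celsius, with NPC and MIPE libraries tested in 8- and 11-point concentration series.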
Background: Quantitative high-throughput screening tests each substance at several concentrations.

The subject of another experiment is MCC-13. The experiment is described as above. The note with it: MCC and control cell lines, CellTiter-Glo viability, 72 h; series mostly up to 46 µM. In a few lines:
as §2

The next experiment deals with MCC-26. Described as above. The note with it: MCC and control cell lines, CellTiter-Glo viability, 72 h; series mostly up to 46 µM. In a few lines: as §2
In a further experiment the test system is MKL-2. Described as above. The following applies: MCC and control cell lines, CellTiter-Glo viability, 72 h; series mostly up to 46 µM. Summed up: as §2
In experiment [3] the test system is NIH3T3. The experiment is described as follows: Cytotoxic Profiling of Annotated Libraries Using Quantitative High-Throughput Screening (AID 1296008). Further: nearly all actives have a fitted effect of over 60% in size. The note with it: Five cell lines viability, CellTiter-Glo ATP luminescence, 48-72 h; max response: hits give low values. Summed up: as §1
The test system of a further experiment is MKL-1. The experiment is described as follows: qHTS assay to identify novel small-molecules to repurpose for Merkel cell carcinoma treatment (AID 1296009). Further: nearly all actives have a fitted effect of over 60% in size. The following applies: MCC and control cell lines, CellTiter-Glo viability, 72 h; series mostly up to 46 µM. Summed up:
as §2

The test system of the next experiment is WaGa. The description is as above. The following applies: MCC and control cell lines, CellTiter-Glo viability, 72 h; series mostly up to 46 µM. In a few lines:
as §2

The test system of another experiment is KB-3-1. The experiment is described as follows: Cytotoxic Profiling of Annotated Libraries Using Quantitative High-Throughput Screening (AID 1296008). Further: nearly all actives have a fitted effect of over 60% in size. The note with it: Five cell lines viability, CellTiter-Glo ATP luminescence, 48-72 h; max response: hits give low values. Summed up: as §1
Experiment [4] concerns NIH3T3. The experiment is described as follows: qHTS assay to identify novel small-molecules to repurpose for Merkel cell carcinoma treatment (AID 1296009). Further: nearly all actives have a fitted effect of over 60% in size. The note with it: MCC and control cell lines, CellTiter-Glo viability, 72 h; series mostly up to 44.8 µM. In a few lines:
as §2

The subject of the next experiment is UISO. Described as above. The note with it: MCC and control cell lines, CellTiter-Glo viability, 72 h; series mostly up to 46 µM. Summed up: as §2
For a further experiment, the system named is C33A. The experiment is described as follows: Primary qHTS to identify gynecologic anti-cancer compounds using libraries of approved drugs and bioactive compounds (AID 1345084). Further: nearly all actives have a fitted effect of over 55% in size. The following applies: Gynecologic cancer cell panel viability, ATPlite luminescence, 48 h; series mostly up to 57.5 µM. Summed up:
(§3)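 Cells, 1,000 per well, plated 16 h, then exposed 48 h at 37 C to compounds. Viability by ATPlite luminescence after 15 min at room temperature.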

In the next experiment the test system is CASKI. The experiment is described as above. The following applies: Gynecologic cancer cell panel viability, ATPlite luminescence, 48 h; series mostly up to 57.5 µM. Summed up: as §3
The next experiment deals with Es-2. The description is as above. The following applies: Gynecologic cancer cell panel viability, ATPlite luminescence, 48 h; series mostly up to 57.5 µM. Summed up:
as §3

For the next experiment, the system named is HeLa. The description is as above. The note with it: Gynecologic cancer cell panel viability, ATPlite luminescence, 48 h; series mostly up to 57.5 µM. In a few lines: as §3
On the % scale 0 is the no-effect control and ±100 the full control effect; potency means the concentration at half of the fitted maximal effect.

On to `NCc1c[nH]c(=S)n1[C@H]1CCc2c(F)cc(F)cc2C1`, for which the Potency with CRL-7250 was 16600 nM (active); in the experiment with MKL-2, 20900 nM (active). Also, the outcome with HaCat [1] and with HACAT [2] was inactive. Besides, the Potency result in the experiment on MCC-13 and with MCC-26 was “inactive” throughout.
Regarding `Nc1nc(Cl)nc2c1ncn2[C@@H]1O[C@H](CO)[C@@H](O)[C@H]1F`, the Potency with CRL-7250 was 1660 nM (active); in the experiment with HaCat [1], 74.3 nM (active); with NIH3T3 [3], 0.166 µM (active); in the experiment with MCC-26, 590 nM (active); in the experiment on MKL-1 it was 13.2 nM (active). Moreover, in the experiment with WaGa, the Potency entry is “inactive”.
As to `CN1CCN2c3ncccc3Cc3ccccc3C2C1` (configuration not stated), the max response is -0.363% with CRL-7250; -6.78% in the experiment with HaCat [1]; -7.74% and 1.92% in the experiment on KB-3-1. Besides, the compound was classed as inactive in the experiment on NIH3T3 [3]. Also, the Potency entry in the experiment with MCC-13, in the experiment with MCC-26, in the experiment on MKL-1, with MKL-2, in the experiment on NIH3T3 [4] and in the experiment with UISO was “inactive” throughout. For the same compound, the Potency entry in the experiment with WaGa is “inactive”.
As for `Cc1c(-c2cccc3c(CCCOc4cccc5ccccc45)c(C(=O)O)n(Cc4cccnc4)c23)c(COc2ccc(N3CCN([S+](=O)([O-])N(C)C)CC3)cc2)nn1C`, the max response was -2.89% with CRL-7250, -5.9% in the experiment with HaCat [1] and -4.88% with NIH3T3 [3]. Besides, the Potency result in the experiment on MCC-13, in the experiment on MKL-1, in the experiment on MKL-2, in the experiment with UISO and with WaGa was “inactive” in each case.
For `CC(=O)O[C@]1(C(C)=O)CC[C@H]2[C@@H]3C=C(Cl)C4=CC(=O)[C@@H]5C[C@H]5[C@]4(C)[C@@H]3CC[C@@]21C`, the compound was classed as inactive with CRL-7250, with KB-3-1 and with NIH3T3 [3]. Besides, the max response with HaCat [1] was -0.438%. Besides, the Potency result in the experiment with MCC-13, with MCC-26, with MKL-1, in the experiment with NIH3T3 [4] and in the experiment with WaGa was “inactive” each time.
Turning to `CCNC(=O)c1noc(-c2cc(C(C)C)c(O)cc2O)c1-c1ccc(CN2CCOCC2)cc1`, the Potency in the experiment on CRL-7250 is 83.3 nM (active); in the experiment on HaCat [1], 469 nM (active) and 41.1 nM (active); in the experiment on NIH3T3 [3], 264 nM (active) and 51.7 nM (active); with MCC-13, 209 nM (active); in the experiment on UISO, 166 nM (active). In addition, the Potency entry in the experiment with MKL-2 was “inactive”.
For `COc1cc(CNC(=O)CCCCC=CC(C)C)ccc1O`, the max response is -19.8% in the experiment with CRL-7250, 3.92% with HaCat [1] and -24.7% in the experiment on KB-3-1. For the same compound, in the experiment with NIH3T3 [3], the Potency was 10.5 µM (active). Also, the Potency result in the experiment on MCC-13, with MCC-26, with MKL-1 and in the experiment on WaGa was “inactive” in each case.
For `O=C1Nc2ccc(I)cc2C1=Cc1cc(Br)c(O)c(Br)c1`, in the experiment with CRL-7250, the call was inactive. Also, the max response was 4.95% in the experiment with HaCat [1], 8.65% in the experiment with KB-3-1 and -9.84% in the experiment with NIH3T3 [3]. Also, the Potency result in the experiment on MCC-13, in the experiment on MCC-26, in the experiment on MKL-1, in the experiment with MKL-2 and in the experiment with WaGa was “inactive” in each case.
As to `C#C[C@]1(O)CC[C@H]2[C@H]3CCc4cc(OC)ccc4[C@H]3CC[C@@]21C`, the max response with CRL-7250 is -5.04%; with HaCat [1] it was 0.906%; with KB-3-1, -15.5%; with NIH3T3 [3] it was 2.86%. The Potency result in the experiment with MCC-13, with MCC-26, in the experiment on MKL-1, in the experiment with MKL-2, with UISO and with WaGa was “inactive” throughout.
`COc1cc(C=CC(=O)O)ccc1O`: the max response with CRL-7250 was 1.23%; with HaCat [1], -11.1%; in the experiment with KB-3-1, 4.21%. Further, the call with NIH3T3 [3] was inactive. Also, the Potency result in the experiment with MCC-13, with MCC-26, in the experiment with MKL-1, in the experiment on MKL-2, in the experiment with NIH3T3 [4] and with UISO was “inactive” throughout. Besides, the Potency result in the experiment on WaGa was “inactive”.
For `NC[C@H]1O[C@H](O[C@@H]2[C@@H](O)[C@@H](O[C@H]3O[C@H](CO)[C@@H](O)[C@H](N)[C@@H]3O)[C@H](N)C[C@@H]2N)[C@H](O)[C@@H](O)[C@H]1O`, the max response was -1.7% with CRL-7250, -1.4% with HaCat [1], 4.43% with KB-3-1 and -1.04% with NIH3T3 [3]. In addition, the Potency result in the experiment with MCC-13, with MCC-26, with MKL-2, with UISO and with WaGa was “inactive” in each case.
As for `Cc1cc(CS(=O)(=O)c2ccccc2)cc(OCc2ccc(CN3CCC[C@H]3CO)cc2)c1`, the Potency was 1320 nM (active) in the experiment on CRL-7250, 1480 nM (active) in the experiment on HaCat [1], 3720 nM (active) in the experiment on KB-3-1 and 2.96 µM (active) in the experiment with NIH3T3 [3]. In addition, the Potency result in the experiment on MCC-13, with MCC-26, with MKL-1, in the experiment with MKL-2, in the experiment with UISO and with WaGa was “inactive” in each case.
`O=C1NC(=O)C(c2cnc3ccccn23)=C1c1cn2c3c(cccc13)CN(C(=O)N1CCOCC1)CC2`: the Potency in the experiment with CRL-7250 was 16.6 nM (active); with CASKI, 3160 nM (active). The max response in the experiment on HaCat [1] was -40.4%; in the experiment with NIH3T3 [3] it was -24.9%. Also, the Potency result with MKL-1, with MKL-2, in the experiment on C33A, in the experiment on Es-2 and with HeLa was “inactive” each time.
